# Screening results deposited in PubChem by Sanford-Burnham Center for Chemical Genomics.
# NALP3 yeast inh = NALP3 inhibition in yeast; Yeast reconstituted NLRP3/ASC/caspase-1, beta-gal luminescence, 24 h; inhibition, % at 10 µM; 0.39% of 330,000 active; AID 2825;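 active = inhibition of 50% or more; inactive = inhibition below 50%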;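 note: plate controls were induced DMSO wells for no effect and uninduced yeast grown without galactose for full effect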
# NALP1 inh = inhibitors of NALP1 inflammasome in yeast. AID 2071. 0.61% of 280,000 active. S. cerevisiae NALP1/ASC/caspase-1 growth, X-gal OD620, 72 h. inhibition, % at 10 µM; in the data active = inhibition mostly above about 24%, no sharp cut-off; inactive = mostly below about 32%
# tim10-1 inh = growth inhibitors of tim10-1 mutant yeast; 2.2% of 330,000 active; S. cerevisiae tim10-1 ts strain growth, BacTiter-Glo, 24 h; AID 463190; inhibition, % at 20 µM;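 active = inhibition of at least 40%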;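 note: mutant grown at 25 °C; 0% = DMSO wells with yeast and 100% = wells holding no yeast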
# TIM10 inh = TIM10 yeast growth inhibition; S. cerevisiae TIM10 strain growth, BacTiter-Glo luminescence, 24 h; inhibition, % at 10 µM; 1.4% of 330,000 active;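 active = inhibition of 40% or more at the single tested concentration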;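 note: wild-type TIM10 isogenic control strain grown at permissive 25 °C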
# tim23-1 inh = tim23-1 yeast growth inhibition. S. cerevisiae tim23-1 growth, BacTiter-Glo luminescence, 24 h. inhibition, % at 20 µM. 1.3% of 330,000 active;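 active = growth inhibition of the mutant yeast at or above 50%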;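 note: temperature-sensitive mutant grown at 25 °C; plate controls were DMSO-treated mutant yeast for no effect and medium wells lacking yeast for full effect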
# tim10-1 conf = tim10-1 yeast growth inhibition, confirmed | inhibition, % at 20 µM | 56% of 7,400 active | S. cerevisiae tim10-1 ts strain growth, BacTiter-Glo, 24 h | shares compounds with tim10-1 inh | AID 463213;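 active = inhibition of yeast growth at or above a set limit in either of two repeat tests at 20 µM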;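 note: tim10-1 mutant grown at permissive 25 °C to find synthetic lethal compounds; 0% = DMSO yeast wells and 100% = medium wells without yeast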
# TIM10 conf = confirmation of TIM10 yeast growth inhibitors | shares compounds with TIM10 inh | S. cerevisiae tim10 strain growth, BacTiter-Glo luminescence, 24 h | inhibition, % at 10 µM | 63% of 4,600 active;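 active = inhibition of yeast growth at or above a set limit in either of two replicates at 10 µM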;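 note: this counterscreen used the strain with wild-type TIM10; 0% = yeast with DMSO and 100% = medium wells lacking yeast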
# tim23-1 conf = confirmation of tim23-1 mutant yeast growth inhibitors | shares compounds with tim23-1 inh | S. cerevisiae tim23-1 growth, BacTiter-Glo luminescence, 24 h | inhibition, % at 20 µM | 83% of 4,400 active | AID 463218;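 active = inhibition above about 39% in either of two replicate wells at 20 µM, limit read from the data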;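 note: temperature-sensitive tim23-1 mutant grown at 25 °C; 0% = DMSO wells with yeast and 100% = medium wells without yeast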
# An asterisk follows results filed as active; nt = no result shown. This is a sample that favours compounds with a hit; in the whole collection about 4% have one here.
SMILES,NALP3 yeast inh,NALP1 inh,tim10-1 inh,TIM10 inh,tim23-1 inh,tim10-1 conf,tim23-1 conf,others
COc1ccc(/C(C)=N\O)cc1OC,10.5,3.8,3.5,1.9,-10.7,nt,nt,
Cc1ccccc1NC(=S)NCc1ccc2[nH]c3c(c2c1)CCCC3,22.5,16.5,48.5*,47.1*,55.6*,30.2,48.2*,TIM10 conf=43.4*
CN(C)CCN(C)Cc1c2ccccc2c(CN(C)CCN(C)C)c2ccccc12,4.2,19.1,47.1*,31.8,58.0*,35.5*,56.3*,
Cc1cc(NC(=O)Nc2cccc(Cl)c2)n(-c2ccccn2)n1,29.1,10.7,53.8*,29.2,69.8*,41.1*,76.2*,
COc1ccc(N=C2C(=O)N3c4c(cccc42)C(C)=CC3(C)C)cc1,35.3,18.4,31.0,11.7,35.4,nt,nt,
CCCNC(=O)N(CCOC)CC1CCCN(C2Cc3ccccc3C2)C1 (stereo not given),17.3,9.6,4.4,-6.8,7.0,nt,nt,
N/C(=N\OC(=O)Nc1ccc(Cl)cc1)c1ncc(C(F)(F)F)cc1Cl,3.4,0.0,52.8*,68.8*,75.4*,64.2*,73.0*,TIM10 conf=80.4*
COc1cccc(-c2nc(NC(C)C)c3ccccc3n2)c1O,7.2,-10.7,56.9*,26.6,54.8*,45.3*,51.5*,
CCc1cc(C(=O)N2CCN(S(=O)(=O)c3ccc(Cl)cc3)CC2)sc1C,14.5,nt,-2.4,2.5,2.9,nt,nt,
N/C(Cc1ccccc1)=N\OC(=O)c1cccc2ccccc12,-4.8,78.0,76.7*,85.2*,68.1*,57.2*,49.6*,TIM10 conf=90.9*
COc1cc(C2=NOC(C(=O)N3CCCCCC3)C2)cc(OC)c1OC (stereo not given),14.0,-6.6,-7.9,5.4,14.5,nt,nt,
Clc1ccc(N=c2ssnc2Cl)nc1,34.3,-19.2,56.7*,85.2*,62.1*,76.8*,89.9*,TIM10 conf=47.5*
COc1ccc(/C=C2\SC(N3CCCCC3)=NC2=O)cc1OC,25.4,5.4,19.0,28.1,19.1,nt,nt,
Cc1cccc(C(CC(=O)N2CCCC2)c2ccccc2)c1O (stereo not given),11.5,-5.5,25.0,1.4,33.9,nt,nt,
O=C(c1ccccc1F)N1CCCC(C(=O)N2CCc3ccccc3C2)C1 (stereo not given),16.2,-17.0,14.0,6.1,4.7,nt,nt,
CCOc1ccc(N(C(C)C(=O)NC2CCCCCC2)S(C)(=O)=O)cc1 (stereo not given),-4.3,19.1,14.5,-4.7,14.7,nt,nt,
Cc1oc2ccc(O)cc2c1C(=O)c1ccc(Cl)cc1,2.0,17.6,31.2,4.8,23.0,nt,nt,
Cc1cc2oc(C(=O)Nc3ccc(S(N)(=O)=O)cc3)c(C)c2cc1Cl,15.4,-4.8,5.5,-16.1,-14.0,nt,nt,
CCN(CC)c1ccc(/C=C/c2ccc3ccc(OC)cc3[n+]2CC)cc1,26.4,11.2,73.2*,31.4,67.5*,67.8*,58.4*,
CCCCNC(=O)c1cccc(S(=O)(=O)N2CC3(C)CC2CC(C)(C)C3)c1 (stereo not given),13.2,nt,49.6*,29.0,59.2*,48.4*,54.0*,
O=C1C2C(c3ccccc3)=NN(c3ccccc3)C2C(=O)N1c1ccccc1 (stereo not given),3.9,24.0,59.5*,59.2*,47.7,49.0*,nt,TIM10 conf=-18.9
O=C(Nc1ccc(SC(F)F)cc1)c1ccc(F)cc1,20.8,2.6,7.8,15.1,20.2,nt,nt,
COc1cccc(CSc2nc3ccccc3cc2C=O)c1,41.4,8.2,49.4*,46.2*,71.2*,44.1*,77.7*,TIM10 conf=53.0*
CCOc1ccc(Nc2nc(N)c3ccccc3n2)cc1,38.7,29.7,62.3*,46.0*,56.8*,65.4*,64.7*,TIM10 conf=49.6*
c1csc(-c2csc3nc(CN4CCOCC4)nc(NCc4ccc5c(c4)OCO5)c23)c1,12.5,-8.7,46.5*,46.7*,54.0*,37.8*,50.6*,TIM10 conf=38.5*
CC(=O)c1cc(CC(=O)N2CCc3c([nH]c4ccccc34)C2c2ccccn2)cs1 (stereo not given),9.2,-17.6,-9.4,-12.0,1.5,nt,nt,
